Key:
Test in all cases: PBM binding z-score (relative to random genomic background probes); higher = stronger binding; sequences stand for … in GC…GCGATTGACAGCGTAGAATGAAGG
[1] = system: PPARg:RXRa DBDmut IVT, anti-RXR (DBD mutation: RXRa K156A/R161A, NR concentration 270 nM, RXRa partner concentration 90 nM)
Summary of the method: (§1)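 Binding z-scores take random background probes as their reference. They come from custom Agilent 4×180K protein-binding microarrays incubated 1 h with ligand-free nuclear receptor dimers, with antibodies against each partner (one per run) detecting binding. Scanned fluorescence was regression-normalized.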

[2] = system: PPARg:RXRa IVT, anti-PPARg (NR concentration 270 nM, RXRa partner concentration 90 nM)
Summary of the method: as §1

[3] = system: PPARg DBDmut:RXRa IVT, anti-PPARg (DBD mutation: PPARg1 K132A/R137A, NR concentration 270 nM, RXRa partner concentration 90 nM)
Summary of the method: as §1

[4] = system: PPARg DBDmut IVT, anti-PPARg (DBD mutation: PPARg1 K132A/R137A, NR concentration 270 nM)
Summary of the method: as §1

[5] = system: PPARg homodimer (NR concentration 180 nM)
Summary of the method: as §1

[6] = system: PXR:RXRa (NR concentration 270 nM, RXRa partner concentration 90 nM)
Summary of the method: as §1

[7] = system: PXR homodimer (NR concentration 270 nM)
Summary of the method: as §1

[8] = system: RARa:RXR (NR concentration 270 nM, RXRa partner concentration 90 nM)
Summary of the method: as §1

[9] = system: RARa homodimer (NR concentration 270 nM)
Summary of the method: as §1

[10] = system: RARb:RXRa (NR concentration 270 nM, RXRa partner concentration 90 nM)
Summary of the method: as §1

Row | Sequence | PBM binding z-score [1] | PBM binding z-score [2] | PBM binding z-score [3] | PBM binding z-score [4] | PBM binding z-score [5] | PBM binding z-score [6] | PBM binding z-score [7] | PBM binding z-score [8] | PBM binding z-score [9] | PBM binding z-score [10]
1 | CTACCAAGGTGAACAAGGTAGTTGATTACTATTC | 2.65 | 2.48 | 0.56 | 0.814 | 0.0631 | 0.0464 | -0.0276 | 0.456 | -0.151 | 1.53
2 | CCTTACGGGTCAAAGTTATAGCACGGGTGGTACG | 1.88 | 3.45 | 0.255 | 0.0478 | 2.1 | 3.35 | 0.317 | 4.38 | 1 | 3.7
3 | AAATGTAGGTTACATCCGGGTCATTCAGGCTATG | 8.29 | 8.08 | 3.52 | 2.02 | 2.68 | 3.79 | 2.33 | 3.75 | 1.1 | 2.28
4 | CCTACTGGGCCTTTCAGAGGTCATTGATCATATG | 2.39 | 2.44 | -0.307 | 0.081 | 2.46 | 4.68 | 2.5 | 4.52 | 1.01 | 2.8
5 | AGTCAAAGATCAGGACGAGGTAACGTAAAGCACG | -0.64 | 0.122 | 0.0525 | 0.169 | -0.153 | -0.236 | -0.419 | 0.336 | 0.445 | 0.247
6 | ATCTCTAGGTAAGACTCAGTTCAGTGAAGAACGC | 1.86 | 0.996 | 1.18 | 1.16 | 1.11 | 1.04 | 1.31 | 0.197 | 0.948 | 0.386
7 | GCATATAGGTAATACAAGGTTAAAGTCCGATTGT | 4.38 | 3.23 | 0.799 | 0.913 | 1.39 | 2.6 | 0.613 | 2.53 | 0.428 | 0.87
8 | AGAACGAGGGCACGCTGAATTGATAGCAGAGTAG | 4.42 | 4.08 | 0.656 | 0.0574 | -0.00941 | 0.266 | -0.373 | 0.746 | -0.442 | 2.5
9 | ACTCGGAGGACAAAGGTCGGAGCTACGCCAGTGA | -0.0622 | 1.75 | -0.143 | -0.29 | 0.786 | 1.29 | -0.332 | 1.84 | -0.447 | 2.34
10 | ATATGTAGGTTACATCCGGGGCATTCAGGCTATG | 7.46 | 7.35 | 2.05 | 1.15 | 0.96 | 1.14 | 0.659 | 0.992 | 0.476 | 1.26
11 | AGTCAAAGTTCAGGACGAGGTAACGGAAAGCACG | -0.203 | 2.06 | 0.787 | 0.337 | 2.37 | 2.66 | 1.31 | 2.62 | 0.344 | 4.22
12 | CATACAGGGTGAGCTAGGCCAGAGTAGGGACGGC | 0.503 | 1.32 | -0.282 | -0.518 | -0.692 | -0.394 | -0.379 | -0.0235 | -0.0733 | 0.894
13 | TCTAGTTGGTCAAAGGTCACACTCTCGAAATGCG | 3.65 | 6.05 | 1.12 | 1.37 | 5.48 | 5.85 | 1.74 | 7.41 | 3.43 | 4.92
14 | CGTCCAAGGTCATAGGAGGTCAGTGGAGACAGAT | 3.31 | 4.65 | 1.06 | -0.0581 | 7.55 | 6.94 | 6.61 | 5.94 | 4.42 | 5.39
15 | GCTCGGAGGACAAGGTCAGAGCGTTGTCCGTAGA | -0.242 | 0.658 | -1.14 | -1.68 | 0.169 | 1.68 | -0.131 | 2.07 | -0.539 | 3.4
16 | CGTACTGGGCCAAGGTCATTGATCAGTCAAAGCA | 4.15 | 4.66 | -0.787 | -0.351 | 1.31 | 3.51 | 1.34 | 3.71 | -0.0917 | 3.35
17 | TCTCGCAGGACACGAAAGGTCAGAGCTCGACATC | 1.62 | 1.4 | 0.807 | 0.509 | 2.57 | 3.87 | 0.38 | 4.53 | 1.07 | 3.95
18 | ATCTCTAGCTAAAGATAGTTCAGTGAATGCAAAT | -0.205 | -0.237 | 1 | 0.169 | 0.538 | 0.463 | 0.542 | 0.855 | 0.543 | 0.329
19 | TAGCCTAGGTCTGATCGGGCCAGTATACGCTATA | -0.797 | -0.522 | -0.763 | -0.994 | -0.906 | -0.673 | -1.05 | -0.33 | -1.47 | -0.362
